Test results as given in the supplement of paper PMC8728848.
The entries come from a sample that favours the strongest signals as a whole.

Columns and labels:
Assay in all cases: glycan array binding signal (z-score within array); higher = stronger binding
Details in all cases: glycan notation: IUPAC condensed, linker removed
GlcA(b1-3)Gal = biological target: GlcA(b1-3)Gal
Method in brief: (§1)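 Glycan array binding is given as a within-array Z-score, which can be read as non-binding when negative. The arrays, 3228 of them, came from the Consortium for Functional Glycomics database and were retained only where the protein sequence was available. Z-scores were averaged across arrays of the same protein sequence at different concentrations or buffers and across linkers.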

[1] = biological target: GlcA3S(b1-3)Gal(b1-4)GlcNAc(b1-2)Man
Method in brief: as §1

[2] = biological target: GlcNAc(a1-4)Gal(b1-4)GalNAc
Method in brief: as §1

[3] = biological target: GlcNAc(a1-4)Gal(b1-4)GlcNAc(b1-3)Gal(b1-4)[Fuc(a1-3)]GlcNAc(b1-3)Gal(b1-4)[Fuc(a1-3)]GlcNAc
Method in brief: as §1

[4] = biological target: GlcNAc(b1-2)[GlcNAc(b1-4)]Man(a1-3)[GlcNAc(b1-4)][GlcNAc(b1-2)[GlcNAc(b1-6)]Man(a1-6)]Man(b1-4)GlcNAc(b1-4)[Fuc(a1-6)]GlcNAc
Method in brief: as §1

GlcNAc(b1-3)Fuc = biological target: GlcNAc(b1-3)Fuc
Method in brief: as §1

[5] = biological target: GlcNAc(b1-3)Gal(b1-4)GlcNAc(b1-2)[GlcNAc(b1-3)Gal(b1-4)GlcNAc(b1-6)]Man(a1-6)[GlcNAc(b1-3)Gal(b1-4)GlcNAc(b1-2)Man(a1-3)]Man(b1-4)GlcNAc(b1-4)GlcNAc
Method in brief: as §1

[6] = biological target: GlcNAc(b1-3)Gal(b1-4)GlcNAc(b1-3)[GlcNAc(b1-3)Gal(b1-4)GlcNAc(b1-3)]GalNAc
Method in brief: as §1

Man(a1-2)Man(a1-3)Man = biological target: Man(a1-2)Man(a1-3)Man
Method in brief: as §1

Neu5Ac(a2-3)Gal = biological target: Neu5Ac(a2-3)Gal
Method in brief: as §1

[7] = biological target: Neu5Ac(a2-3)Gal(b1-3)GalNAc(b1-4)[Neu5Ac(a2-3)]Gal(b1-4)Glc
Method in brief: as §1

[8] = biological target: Neu5Ac(a2-3)Gal(b1-3)GalNAc(b1-4)[Neu5Ac(a2-8)Neu5Ac(a2-3)]Gal(b1-4)Glc
Method in brief: as §1

[9] = biological target: Neu5Ac(a2-3)Gal(b1-3)[Neu5Ac(a2-6)]GlcNAc(b1-3)[Fuc(a1-3)[Gal(b1-4)]GlcNAc(b1-6)]Gal(b1-4)Glc
Method in brief: as §1

[10] = biological target: Neu5Ac(a2-3)Gal(b1-3)]Neu5Ac(a2-3)Gal(b1-4)]GlcNAc
Method in brief: as §1

[11] = biological target: Neu5Ac(a2-3)Gal(b1-4)GlcNAc(b1-2)Man(a1-3)[GlcNAc(b1-4)][Neu5Ac(a2-3)Gal(b1-4)GlcNAc(b1-2)Man(a1-6)]Man(b1-4)GlcNAc(b1-4)GlcNAc
Method in brief: as §1

[12] = biological target: Neu5Ac(a2-3)Gal(b1-4)GlcNAc(b1-3)[Neu5Ac(a2-3)Gal(b1-4)GlcNAc(b1-6)]GalNAc
Method in brief: as §1

[13] = biological target: Neu5Ac(a2-3)Gal(b1-4)[Fuc(a1-3)]GlcNAc(b1-3)Gal(b1-4)GlcNAc
Method in brief: as §1

[14] = biological target: Neu5Ac(a2-3)Gal(b1-4)[Fuc(a1-3)]GlcNAc(b1-6)[Neu5Ac(a2-3)Gal(b1-3)]GalNAc
Method in brief: as §1

Neu5Ac(a2-6)Gal(b1-4)Glc = biological target: Neu5Ac(a2-6)Gal(b1-4)Glc
Method in brief: as §1

[15] = biological target: Neu5Ac(a2-6)Gal(b1-4)GlcNAc(b1-2)Man
Method in brief: as §1

[16] = biological target: Neu5Ac(a2-6)Gal(b1-4)GlcNAc(b1-2)Man(a1-6)[GlcNAc(b1-2)Man(a1-3)]Man(b1-4)GlcNAc(b1-4)GlcNAc
Method in brief: as §1

[17] = biological target: Neu5Ac(a2-6)Gal(b1-4)GlcNAc(b1-3)Gal(b1-4)GlcNAc
Method in brief: as §1

[18] = biological target: Neu5Ac(a2-6)Gal(b1-4)GlcNAc(b1-3)Gal(b1-4)GlcNAc(b1-3)[Neu5Ac(a2-6)Gal(b1-4)GlcNAc(b1-3)Gal(b1-4)GlcNAc(b1-6)]GalNAc
Method in brief: as §1

[19] = biological target: Neu5Ac(a2-6)Gal(b1-4)GlcNAc(b1-3)[Neu5Ac(a2-6)Gal(b1-4)GlcNAc(b1-6)]GalNAc
Method in brief: as §1

[20] = biological target: Neu5Ac(a2-6)Gal(b1-4)GlcNAc(b1-6)[Gal(b1-3)GlcNAc(b1-3)]Gal(b1-4)Glc
Method in brief: as §1

[21] = biological target: Neu5Ac(a2-6)Gal(b1-4)GlcNAc(b1-6)[Gal(b1-3)]GalNAc
Method in brief: as §1

[22] = biological target: Neu5Ac(a2-8)Neu5Ac(a2-8)Neu5Ac(a2-3)[Gal(b1-3)GalNAc(b1-4)]Gal(b1-4)Glc
Method in brief: as §1

B1: PX14343E-bfa-545-24-545 (Bacteroides fragilis) (protein)
chain: LDRYPQEELSDGSFWKTPDDANKVVSDLYGYLSTWDQDNDINSDNATMGIKWAAGNVSKGIYDPADQGWSGDYANVRQCNLILSKIDEIPDYPEADKTKALGQVYFFRAYIYFNLIRSFGDVPYIDKPLDLKDMEGITRMPRAEVYEKIMADFDKAIAALPTEWGASDYGRVTKGAAMAMKARAALYYGNWDTAATEAKNVMDLGLYELYDKDNTGKYAELFWEKADGCDEFILVTQFNYPDKTHYLMGWECFPTKGWGGMNPTQSLVDAFEDSEGAPISKSKIYDPTDPFKNRDPRLEVDILHDGEEMYGVTIKVAPLASSGSTGINQHNDATETGYYGQKWLDPSLDPLSDGWNMGKDWVHIRYAEVLLTYAEAKNELQGLDPEAFDAVNQVRRRVGMPELQNTDPSKPTYCATQDDLRQRIRNEWRVEFCLEGGKRMWDIRRWGIAKDVLNAPFEGLKYKIVDNPNDPDKKVDGGKMCILYQGDPIILSGSRYSDNNYLFPVPQSEIDLNPALTQNPGY
- glycan array binding signal (z-score) (GlcA(b1-3)Gal): -0.027
- glycan array binding signal (z-score) [1]: -0.441
- glycan array binding signal (z-score) [2]: 0.655
- glycan array binding signal (z-score) [3]: 8.96
- glycan array binding signal (z-score) [4]: -0.534
- glycan array binding signal (z-score) (GlcNAc(b1-3)Fuc): -0.635
- glycan array binding signal (z-score) [5]: 0.412
- glycan array binding signal (z-score) [6]: -0.23
- glycan array binding signal (z-score) (Man(a1-2)Man(a1-3)Man): -0.688
- glycan array binding signal (z-score) (Neu5Ac(a2-3)Gal): -0.082
- glycan array binding signal (z-score) [7]: -0.236
- glycan array binding signal (z-score) [8]: -0.153
- glycan array binding signal (z-score) [9]: 0.395
- glycan array binding signal (z-score) [10]: -1.08
- glycan array binding signal (z-score) [11]: 0.058
- glycan array binding signal (z-score) [12]: -0.912
- glycan array binding signal (z-score) [13]: -0.873
- glycan array binding signal (z-score) [14]: 0.423
- glycan array binding signal (z-score) (Neu5Ac(a2-6)Gal(b1-4)Glc): -0.096
- glycan array binding signal (z-score) [15]: -0.34
- glycan array binding signal (z-score) [16]: 0.074
- glycan array binding signal (z-score) [17]: -0.139
- glycan array binding signal (z-score) [18]: 2.92
- glycan array binding signal (z-score) [19]: 2.89
- glycan array binding signal (z-score) [20]: -0.484
- glycan array binding signal (z-score) [21]: -0.085
- glycan array binding signal (z-score) [22]: -0.399
